# In PMC9574860, “Chemical Toolkit for PARK7: Potent, Selective, and High-Throughput” (Journal of Medicinal Chemistry, 2022):
# The campaign covered roughly 7,900 compounds. About 400 (5.1%) showed an effect of 50% or more. The list comes from a sample in which strong results are over-represented; it also holds similar structures and randomly drawn compounds.
# Molecular target: Parkinson's disease protein 7 (PARK7/DJ1) (human, UniProt Q99497)
# Assay: primary screen, percent inhibition; read as competition with a fluorescent probe by fluorescence polarization; higher = more effect of the substance
# Details: 100 µM
# Procedure, shortened: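 Covalent fragments at 100 μM final were incubated 2 h with 0.2 μM PARK7, then 20 nM probe JYQ-107 added for a further 2 h. Fluorescence polarization read at 480/520 nm; relative FP loss versus reference controls gave remaining enzyme activity.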
# Sequence of Parkinson's disease protein 7 (PARK7/DJ1) (Q99497 whole entry, looked up): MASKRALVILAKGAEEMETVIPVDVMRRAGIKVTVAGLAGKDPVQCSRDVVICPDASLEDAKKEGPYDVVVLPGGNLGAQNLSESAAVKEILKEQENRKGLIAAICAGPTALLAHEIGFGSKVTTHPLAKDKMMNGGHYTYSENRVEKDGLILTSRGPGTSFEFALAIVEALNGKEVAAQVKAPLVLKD
row,Structure (SMILES),Inhibition %
1,Cn1ccc(Nc2ccc(S(=O)(=O)F)cn2)n1,4.77%
2,CC1(C)OB(CC2CC3(CCOCC3)C2)OC1(C)C,3.09%
3,CC(NC(=O)Cn1cnc(C#N)n1)c1ccc(F)cc1 (stereo not drawn),4.98%
4,C#CC(=O)Nc1ccc(CC(=O)O)cc1,0.397%
5,CC(C)c1nc(C#N)cs1,5.66%
6,C=CC(=O)NC1CCCc2c1cnn2C (stereo not drawn),6.84%
7,C=C(C)c1nc(C#N)c(NCc2ccccc2)o1,9.08%
8,O=C(CCl)NCC1CCOC1 (stereo not drawn),8.14%
9,O=C(CCl)Nc1ccc(F)cc1,25.3%
10,O=C(CCl)N1c2ccccc2NC(=O)C12CCCC2,42.3%
11,N#Cc1ccc(N2CCCC(C(N)=O)C2)cn1 (stereo not drawn),6.47%
12,C=CC(=O)N1CCCC(NC(C)=O)C1 (stereo not drawn),8.6%
13,O=S(=O)(F)c1ccc(C(F)(F)F)nn1,8.52%
14,CC1c2cccn2CCN1C(=O)n1ccnc1 (stereo not drawn),22%
15,CCN(CC)S(=O)(=O)c1cc(NC(=O)CCl)ccc1C,7.16%
16,CC(NC(=O)CCl)c1cccs1 (stereo not drawn),9.37%
17,O=S(=O)(F)c1ccc(Cl)cc1,27%
18,COc1ccccc1CS,1.46%
19,O=C(O)Cc1ccc(CS)cc1,58.7%
20,COc1ccccc1CN(C)C(=O)CCl,98.6%
21,Cn1c(S)nc2ccccc2c1=O,3.7%
22,O=C(C=Cc1cnc2ccccc2n1)N1CCCCC1,9.55%
23,C=CC(=O)NCCc1noc(-c2ccccn2)n1,11%
24,C=CC(=O)NCc1cc2n(n1)CCCC2,10.1%
25,Cn1c(=O)[nH]c2ccc(B3OC(C)(C)C(C)(C)O3)cc21,0.0918%

row,Structure (SMILES),Inhibition %
1,O=C(CC1SC(=O)NC1=O)Nc1ccc(Cl)cc1 (stereo not drawn),95.7%
2,CC1(C)OB(c2ccc3cc(N)ccc3c2)OC1(C)C,87.8%
3,Cl.O=C(CCl)c1c[nH]c2ncccc12,10.6%
4,COc1nc(C)ccc1C(=O)Nc1cccc(S(=O)(=O)F)c1,11.7%
5,COc1ccc(CN(C)C(=O)CCl)cc1F,58.3%
6,O=C(CCl)N1c2ccccc2OCC1c1ccccc1 (stereo not drawn),28.9%
7,CC(c1ccc(F)c(F)c1)N(C)C(=O)CCl (stereo not drawn),92.5%
8,CC1(C)CC(OS(C)(=O)=O)CCO1 (stereo not drawn),8.17%
9,N#CC(=Cc1ccc(F)cc1)C(=O)O,2.9%
10,O=C(CCl)NCc1cccc(NC(=O)C2CC2)c1,11.4%
11,N#CC=C1NC(=O)c2ccccc2S1,28.7%
12,Cc1nn(C)c(C)c1C1CCCN1C1CCOC1=O (stereo not drawn),4.25%
13,O=C1OCCC1Sc1nnc(-c2cccs2)o1 (stereo not drawn),21.8%
14,CN(Cc1ccc(F)cc1)C(=O)CCl,39.9%
15,Cc1cc(B2OC(C)(C)C(C)(C)O2)on1,27.5%
16,CC(=O)Nc1c(C)cc(C)c(C(=O)CCl)c1C,14%
17,O=C(CCl)Nc1ccc(S(=O)(=O)N2CCCC2)cc1,85.4%
18,CC1CCCN(C(=O)C=Cc2cnc3ccccc3n2)C1 (stereo not drawn),9.42%
19,O=c1c2ccccc2nc(S)n1CCS,7.43%
20,O=C(CCl)N1CCC(c2ccccc2)=N1,90.5%
21,O=C(CCl)NC(=O)c1cccs1,23.4%
22,Cn1nccc1C(=O)CCl,15.4%
23,O=C(Cc1ccc2c(c1)CCO2)Nc1cccc(S(=O)(=O)F)c1,94.3%
24,NS(=O)(=O)c1cccc(NC(=O)CCl)c1,14.7%
25,O=C(NCC(F)(F)F)n1ccnc1,6.27%

row,Structure (SMILES),Inhibition %
1,CCc1nccn1S(=O)(=O)c1cc(C)c(OC)cc1C,7.23%
2,COc1ncc(B2OC(C)(C)C(C)(C)O2)cn1,4.41%
3,Cc1cnc(=S)[nH]c1,8.44%
4,NC(=O)Nc1ccc(C(=O)CCl)cc1,89.6%
5,Nc1cccnc1S,101%
6,Cc1ccc(C(=O)O)cc1S(=O)(=O)F,99.4%
7,Cn1cc(C(=O)CCl)cc1C(N)=O,0.329%
8,COc1ccccc1CNC(=O)CCl,28%
9,Sc1ccc2ccccc2n1,14.2%
10,Nc1nccnc1S,26.8%
11,N#CC1COCCN1C(=O)c1cccc(S(=O)(=O)F)c1 (stereo not drawn),93.6%
12,CN(c1ccccc1)S(=O)(=O)c1ccccc1S(=O)(=O)F,96.6%
13,COc1cc2c(B3OC(C)(C)C(C)(C)O3)cn(C)c2cn1,6.59%
14,N#Cc1ncccc1S(N)(=O)=O,6.94%
15,O=C(CCl)Nc1ccon1,14.8%
16,Cc1cc(C=C(C#N)C(=O)O)c(C)n1CC(C)C,8.48%
17,CC1CC(n2cnc3c2c(=O)n(C)c(=O)n3C)C(=O)O1 (stereo not drawn),8.16%
18,N#Cc1ccc2cc(N)ccc2n1,101%
19,C=CC(=O)N1CC2(CCOCC2)c2ccccc21,7.61%
20,Cc1ccc(S(=O)(=O)F)cc1C(=O)O,87.9%
21,O=C(O)c1cc(S(=O)(=O)F)ccc1Cl,7.95%
22,Cc1cccc(OCC(=O)Nc2ccc(S(=O)(=O)F)cc2)c1,9.17%
23,O=C(NC1CCN(C2CCOC2=O)CC1)c1cccs1 (stereo not drawn),7.52%
24,COc1ccc(C(=O)CCl)c2c1C(=O)CO2,64.2%
25,CNC(=O)Oc1cccc(N)c1,20.5%

row,Structure (SMILES),Inhibition %
1,CCc1c(OC(=O)NC)noc1C,84.6%
2,Sc1ncccc1Cl,2.79%
3,O=C(O)c1cccc(NS(=O)(=O)C=Cc2ccccc2)c1,-0.0382%
4,O=C(CCl)N(Cc1ccco1)c1ccccc1,17.8%
5,C=CC(=O)N1CCN(c2ccccc2F)CC1,7.53%
6,Cc1cc(I)ccc1NC(=O)CCl,7.36%
7,C=CC(=O)NC1COc2cc(F)cc(F)c21 (stereo not drawn),3.21%
8,CN1C(=O)C(C#N)=C(N)C12CCCC2,9%
9,Cc1n[nH]c(S)nc1=O,2.15%
10,N#Cc1n[nH]c2ccccc12,5.12%
11,COCCCS(=O)(=O)N1CCC(Cl)CC1,7.37%
12,Cc1cccc(NC2C=CS(=O)(=O)C2)c1 (stereo not drawn),7.19%
13,C=CC(=O)Nc1ccccc1CN1CCOCC1,8.41%
14,O=C(CCl)Nc1ccc(Cl)c(C(F)(F)F)c1,26.2%
15,C=CC(=O)N(C)C1CCN(c2ncnc3ccccc23)CC1,16.8%
16,O=C(O)c1cccnc1S,5.3%
17,CC(C)CNc1oc(Cc2ccccc2)nc1C#N,6.85%
18,O=c1cnc2ccccc2n1CCS(=O)(=O)F,13.8%
19,CCOc1ccc(C(=O)CCl)cc1,84.9%
20,CN(CC12CC3CC(CC(C3)C1)C2)C(=O)CCl,9.71%
21,C=CC(=O)NC1CCCN(c2ncccn2)C1 (stereo not drawn),4.88%
22,Cc1ccc(NC(=O)CCl)cc1C,34.8%
23,O=C(CCl)Nc1ccc2c(c1)OCCO2,55%
24,N#CC1(NS(=O)(=O)c2ccc(S(=O)(=O)F)cc2)CCC1,31.4%
25,C=CC(=O)N1CCCC2(CCCOC2)C1 (stereo not drawn),11.3%

row,Structure (SMILES),Inhibition %
1,O=S(=O)(F)c1ccc(Br)cc1,13.2%
2,Cc1cccnc1S,12.6%
3,c1ccc(OCC2CO2)cc1 (stereo not drawn),9.6%
4,O=C(Cc1ccccc1Cl)N1CCCCC1C1OCCO1 (stereo not drawn),14.3%
5,OB(O)c1ccc(OCC(F)(F)F)cc1F,13%
6,CC1(C)OB(c2ccc(OCCc3ccccn3)cc2)OC1(C)C,-0.0918%
7,Cc1cn2c(C=C(C#N)c3ccccn3)c(C)nc2s1,13.6%
8,O=c1[nH]nc(-c2ccco2)o1,50.5%
9,O=C(CCl)C1CCC(F)(F)CC1,96.8%
10,Cc1cc2[nH]ncc2cc1S(=O)(=O)F,97.4%
11,O=C(c1cccs1)N1CCOC(CS(=O)(=O)F)C1 (stereo not drawn),14.7%
12,C=CC(=O)N1CCC2(CCSCC2)CC1,5.26%
13,N#Cc1ccc(C(=O)O)[nH]1,7.43%
14,Cc1noc(C2CCN(Cc3cc(C#N)n(C)c3)C2)n1 (stereo not drawn),6.79%
15,Cc1oc(C(N)=O)cc1C(=O)CCl,30.9%
16,Cc1cc(S(=O)(=O)F)ccc1C(=O)O,85.1%
17,Cc1nn(C)c(Cl)c1C=CC(=O)N1CCC(CN)CC1.Cl,15.7%
18,CSc1ccc(NC(=O)CCl)cc1,86%
19,O=C(CCCl)Nc1ccc(F)cc1,5.87%
20,CCc1noc(CC)c1CNCc1ccccc1B(O)O,2.29%
21,O=C(C1CCOCC1)N1CCC(CS(=O)(=O)F)CC1,20.1%
22,COC(=O)c1ccccc1S(=O)(=O)F,52.5%
23,N#Cc1cc(C(=O)O)ccn1,4.99%
